Screening results from PubChem BioAssay.
TDP1 cell noCPT: qHTS for Inhibitors of human tyrosyl-DNA phosphodiesterase 1 (TDP1): qHTS in cells in absence of CPT; DT40 Tdp1-/- hTDP1 cells, no CPT, ATP luminescence, 48 h; Potency, µM (top dose mostly 46.2 µM), inactives show at the top dose activity change, negative = growth inhibition, hits mostly inhibitors; 420,000 tested, 15% active; also: potency is read from the fitted curve at half-maximal effect; nearly all actives have a fitted effect of over 55% in size
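Cells were dispensed at 400 per well, compounds added by pin tool, plates incubated ≥48 hr at 37 °C, then CellTiter-Glo added for 30 min at room temperature before luminescence reading. Line: DT40 Tdp1-/- complemented with hTDP1; camptothecin omitted.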
IL1B secr inh: inhibitors of inflammasome signaling (IL-1 beta secretion); THP-1 LPS/ATP IL-1B secretion, AlphaLISA, 16 h; hits give low values; activity change, % at 57.5 µM; 360,000 tested, 4.7% active; AID 743279; in the data active = activity change below about -50%; inconclusive = mostly about -30% to -49%
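THP-1 cells pretreated 1 hr with compounds (up to 57.5 uM final), then stimulated with LPS (250 ng/mL final) plus ATP (1.25 mM final); secreted IL-1B measured by AlphaLISA after 16 hr, decreased signal indicating inhibition.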
DT40 TDP1 CPT: DT40-hTDP1 cell growth loss with CPT; chicken DT40 Tdp1-/-;hTDP1 cells + 20 nM CPT, ATP luminescence, 48 h; Potency, µM (highest dose often 46.2 µM), without a hit: at the highest dose activity change, negative = growth inhibition, usual class: inhibitors; 420,000 tested, 12% active; also: potency is read from the fitted curve at half-maximal effect; nearly all actives have a fitted effect of over 55% in size
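Chicken DT40 Tdp1-/- cells complemented with human TDP1, 400 cells/well, exposed to compounds plus 20 nM camptothecin for at least 48 h at 37 C; viability read as ATP content by CellTiter-Glo luminescence.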
HT1080NT lethal: kills 2HG-producing HT-1080-NT fibrosarcoma cells | HT-1080-NT fibrosarcoma viability, CellTiter-Glo ATP luminescence, 48 h | Potency, µM (highest dose often 46.1 µM), inactives show top-dose activity, negative = less viability, usual class: cytotoxic | 360,000 tested, 1.6% active | AID 686970;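 also: NT is the 2HG producing partner of a matched IDH1 knockdown line; potency is read from the fitted curve at half-maximal effect; 0% = DMSO-treated cells and -100% = media-only wells without cells; nearly all actives have a fitted effect of over 55% in size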
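Fibrosarcoma NT cells, 750 per well in 5% FBS RPMI, were exposed to compound for 48 hours. Viability: CellTiter-Glo luminescence.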
HT1080 IDH1KD tx: kills HT-1080 cells with IDH1 knockdown | 360,000 tested, 2% active | Potency, µM (highest dose often 46.1 µM), inactives show top-dose activity, negative = toxicity, most hits filed as cytotoxic | HT-1080 IDH1 knockdown viability, ATP luminescence, 48 h;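 also: potency is read from the fitted curve at half-maximal effect; 0% = DMSO wells and -100% = cell-free medium wells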
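CellTiter-Glo luminescence after 48 h compound exposure at 37 degrees C of IDH1-knockdown HT-1080 cells in 5% FBS RPMI. %Activity scaled between DMSO wells and cell-free media wells, with curves fitted and assigned curve classes.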
An asterisk follows results filed as active; i = inactive; ? = inconclusive; nt = no result shown; [ ] = another dose, or the depositor's remark. Sampled rows, rich in hits. Any-hit rate of the full collection: about 19%. Unless noted, calls follow the shape of the dose curve; as a rule, active = well fitted curve in the direction sought with a large enough effect; inconclusive = small, poorly fitted or top-dose-only effect, or another doubt; inactive = no such curve, though single readings can be large; an effect the other way counts as inactive or inconclusive. Unless noted, % is scaled to controls: 0 for no effect and ±100 for the full control effect.

SMILES | TDP1 cell noCPT | IL1B secr inh | DT40 TDP1 CPT | HT1080NT lethal | HT1080 IDH1KD tx
CCCC(=O)Nc1nc(-c2ccc(OC)cc2)cs1 | ? | -18 | ? | 6% | 0%
Cc1cc(=O)c(C(=O)Nc2cccc(C(=O)NC3CC3)c2)nn1-c1ccccc1 | -21% | -10 | -11% | 8% | 6%
O=C(Nc1ccccc1F)N(CCCN1CCOCC1)Cc1cc2cc3c(cc2[nH]c1=O)OCCO3 | 16µM* | ? | 16µM* | -27% | ?
Cc1oc(-c2ccccc2F)nc1CSCC(=O)NC1CCCC1 | 12% | -1 | -15% | -6% | -9%
CCOC(=O)Cc1csc(-n2sc3ccccc3c2=O)n1 | 12µM* | 23 | 5.2µM* | 17% | 2%
COc1ccc(/C=C/C(=O)NCC(=O)N/N=C/c2cc(Br)ccc2OCc2ccccc2)cc1 | ? | 33 | ? | ? | -15%[9.24 µM]
CCCOC(=O)c1ccc(NC(=O)Cc2csc(C)n2)cc1 | ? | nt | -37% | nt | nt
O=C(c1ccc(Cl)c(S(=O)(=O)N2CCOCC2)c1)N1CCN(Cc2ccccc2)CC1 | ? | -8 | -28% | -5% | 6%
Cc1c(C(=O)Nc2ccc(-c3nnc4n3CCCCC4)cc2)oc2ccc(Br)cc12 | ? | -65* | ? | -9% | -14%
CCOCCCNC(=O)C1CCN(c2nn3cc(-c4ccc(F)cc4)nc3s2)CC1 | 15µM* | nt | 21µM* | nt | nt
COc1ccc(NC(=O)COc2ccccc2Cc2ccccc2)cc1S(=O)(=O)N1CCOCC1 | ? | -10 | ? | -3% | -2%
CCC1S/C(=N/N=C/c2cccs2)NC1=O (stereo not given) | ? | 6 | -1% | 3% | 11%
COc1ccc(-n2c(-c3ccccc3)c[n+]3c2CCC3)cc1 | 2.3µM* | ? | 2.1µM* | ? | -27%
Cc1oc2ncnc(N3CCOCC3)c2c1C(=O)NCc1ccccc1 | -13% | nt | -7% | nt | nt
CCN1C(=O)[C@H]2[C@@H](c3ccc(C(F)(F)F)cc3)N[C@]3(CCCN(Cc4ccco4)C3=O)[C@H]2C1=O | 16µM* | 19 | 23µM* | -9% | -15%
O=C(c1ccc(F)cc1)C1CCN(C(=S)Nc2ccc(F)cc2)CC1 | 15µM* | -26 | ? | ? | 0%
CCOC(=O)C(C)Sc1nc(=O)n2cc(C)ccc2n1 (stereo not given) | 2% | -101* | 2% | 17% | 18%
Cc1c(NS(=O)(=O)c2ccc3c(c2)Cc2ccccc2-3)c(=O)n(-c2ccccc2)n1C | ? | 8 | 6% | 12% | 9%
CN1/C(=C\C(=O)COC(=O)c2ccco2)C(C)(C)c2ccccc21 | ? | 23 | ? | -1% | 6%
CCCCn1c(N)c(N(CCC(C)C)C(=O)C2CC(=O)N(c3ccccc3OCC)C2)c(=O)[nH]c1=O (stereo not given) | -8% | i | -15% | 7% | -10%
O=C(Cn1cnc2c(oc3ccccc32)c1=O)Nc1ccc(F)cc1F | -15% | nt | -16% | nt | nt
CC(=NNC(=S)Nc1cccc(C)c1)c1ccccn1 | 0.033µM* | 43 | 0.018µM* | -14% | ?
CCc1ccc(Nc2c([N+](=O)[O-])c(=O)oc3ccccc23)cc1 | 7.3µM* | ? | ? | -19% | -22%
COc1cc2c(cc1OC)CN(CC(=O)Nc1ccccc1C(=O)NCc1ccccc1)CC2 | 15µM* | 4 | 29µM* | -16% | -21%
COc1ccc(Cl)cc1NC(=O)CN(C)CC(=O)Nc1ccc(C)cc1Br | ? | -67* | -7% | -4% | -12%
SMILES | TDP1 cell noCPT | IL1B secr inh | DT40 TDP1 CPT | HT1080NT lethal | HT1080 IDH1KD tx
Cc1ccc(-c2nn3c(C)nnc3c3ccccc23)cc1S(=O)(=O)N(C)CCO | ? | 2 | ? | -2% | -1%
NC(CCc1ccccc1)c1csc(Nc2ccc(C(F)(F)F)cn2)n1 (stereo not given) | ? | -28 | 21µM* | -28% | ?
CS(=O)(=O)N(CC(=O)Nc1cccc([N+](=O)[O-])c1)c1ccccc1 | -20% | -10 | -12% | 2% | -2%
Cc1cccc(NC(=O)C(=O)NCC2CCCN2S(=O)(=O)c2ccccc2)c1 (stereo not given) | 10µM* | 6 | 15µM* | 1% | -3%
Cc1ccc2nc(CN(C)C(=O)[C@H]3O[C@@H](n4ccc(N)nc4=O)[C@H](O)[C@@H]3O)[nH]c2c1 | 7% | -4 | 4% | 17% | 14%
C=CCN1c2ccccc2[C@]23C[C@@H](C(=O)OC)N(C(=O)c4ccc(Br)cc4)C2=NC(C(=O)OC)=C(C(=O)OC)[C@H]13 | ? | 36 | ? | 18µM* | ?
CCOc1ccc(CN(C)C(=O)CCN2C(=O)c3ccccc3C2=O)cc1OC | -6% | 9 | 10% | 13% | 1%
COc1ccccc1N1CCN(C(=O)Cn2c(=O)nc(-c3ccccc3)c3ccccc32)CC1 | 15µM* | nt | ? | nt | nt
COC(=O)CSc1nc(N2CCCCC2)c2c(c1C#N)CCCC2 | 23µM* | 17 | ? | -10% | -6%
CCCCOP(=O)(OCCCC)C(Nc1ccccc1)c1ccc2c(c1)OCO2 (stereo not given) | 13µM* | -28 | ? | -7% | -26%
COC(=O)[C@]1(Cc2ccccc2)N[C@H](CN(C)C(=O)Nc2ccc(F)cc2)[C@@H]2C(=O)N(Cc3ccccc3)C(=O)[C@@H]21 | 15µM* | -20 | ? | -17% | -19%
Cc1nc2ccccc2c(=O)n1/N=C/c1ccc(O)cc1 | -9% | 9 | -2% | -9% | 6%
CN(C)c1ccc(NC(=O)CCN2C(=O)c3cccc([N+](=O)[O-])c3C2=O)cc1 | 17% | 28 | 0% | 2% | 4%
CC(C)=NNc1nc(-c2ccc([N+](=O)[O-])cc2)cs1 | 21µM* | ? | ? | -5% | ?
CC(=O)c1c(C)[nH]c(C(=O)OCCOc2ccccc2)c1C | 9.2µM* | 18 | ? | 1% | ?
COc1cccc(NC(=O)CSc2nc(O)c(C)c(=O)n2-c2ccc(C)cc2)c1 | -15% | ? | -25% | 2% | 8%
